We go through ten molecules from PubChem BioAssay (NCATS).

Inconclusive results are not listed. Activity calls are given as the source filed them. Calls come from the whole dose curve; as a rule, active = well fitted inhibition curve with a large enough effect; inconclusive = small, poorly fitted or top-dose-only effect; inactive = flat fitted curve, though single readings scatter.
% is set by controls: 0 for no effect and ±100 for the full control effect.

The subject of the test is HaCat. Briefly: Cytotoxic Profiling of Annotated Libraries Using Quantitative High-Throughput Screening (AID 1296008). Note: nearly all actives have a fitted effect of over 60% in size. The settings on record: Five cell lines viability, CellTiter-Glo ATP luminescence, 48-72 h; max response: stronger effect = lower value. The method in brief:
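Cytotoxicity was measured as CellTiter-Glo ATP luminescence, read after 10 min at room temperature. Compound treatment of the cells lasted 48 or 72 hr at 37 degrees Celsius in a qHTS format.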
In general terms: ATP-based viability assays read luminescence as a measure of living cells.
In the case of `C/C=C/C=C/C=C/C(=O)OC1C=C2C(O)OC(=O)[C@]2(O)[C@@]2(C)CCCC(C)(C)[C@H]12` (stereo not given in full), the call was inactive. For the molecule `O=C(/C=C/c1ccc(O)cc1)OC[C@H]1O[C@@H](O/C(=C\c2ccccc2)C(=O)O)[C@H](O)[C@@H](O)[C@@H]1O`, the molecule was classed as inactive.

As for `C=C(CO)C(=O)O[C@H]1C[C@@]23O[C@@H]2CC/C(=C/[C@H]2OC(=O)C(=C)[C@H]12)CO[C@H]3O`, the call was inactive. Same read-out and setting: next, `CC(C)CC(c1c(O)c(C=O)c(O)c(C=O)c1O)C1CCC(C)(O)C2CC(C(C)(C)O)CCC12C` (stereo not given): “inactive”; `COC(=O)C1=COC(OC2OC(CO)C(O)C(O)C2O)C2C(C)C(OC(C)=O)C(OC(=O)c3ccccc3)C12` (stereo not given): “inactive”. In the case of `C=C1CCC2C(C)(C(=O)OC)CCCC2(C)C1CCC1=CCOC1=O` (stereo not given), the max response is 1% (inactive).

With `Cc1cc(CNC(=O)c2cc(C(=O)NCc3ccc(F)c(C)c3)ncn2)ccc1F`, the max response was -0.507% (inactive).

`Cc1occc1C(=O)n1ccnc1`: the max response is 4.32% (inactive).

As to `O=C(O)C1(c2ccc(-c3ccc(Cl)c(Cl)c3)c(F)c2)CC1`, the result was inactive. Turning to `CC(=O)OC[C@]12[C@H](OC(C)=O)[C@H](OC(=O)c3ccccc3)[C@@H]3[C@@H](OC(C)=O)[C@]1(OC3(C)C)[C@H](C)C[C@H](OC(=O)c1ccccc1)[C@@H]2OC(=O)c1ccccc1`, the outcome was inactive.
